This is an account of results in PubChem BioAssay (NCATS).

Test [1] concerns the target Lysosomal acid glucosylceramidase (Homo sapiens) (UniProt P04062). In words: Glucocerebrosidase-p2 (AID 348; in the data active means potency below about 10 µM; further: potency means the concentration at half of the fitted maximal effect). Conditions: purified GBA, blue fluorogenic substrate, 40 min. Put shortly: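 Compounds titrated from 0.6 nM upwards against 0.2 nM enzyme in pH 5.9 citric acid/KH2PO4, taurocholate, tween-20; blue fluorogenic substrate 80 uM, 40 min room temperature, stopped and read Ex 365/Em 440 for AC50.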

Test [2] is described as follows: AP1 Signaling Pathway (AID 357; active means well fitted curve in either direction with a large enough effect, not every such curve was filed as active;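 further: ME-180 reporter cells stimulated with EGF at its EC50 level; on the % scale 0 is the no-effect control and ±100 the full control effect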). Particulars: ME-180 AP-1-bla reporter, EGF-induced, beta-lactamase ratio, 5 h; at 7.69 µM (top of the series) unless noted. Put shortly:
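In this screen, ME-180 cells in Opti-MEM with 0.5% dialyzed FBS received EC50 EGF and compound titrations for 5 h. AP-1 reporter beta-lactamase was detected via CCF4 ratio, giving AC50 for positive and negative modulators.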

Test [3] is described as follows: NFAT Signaling Pathway (AID 444; active means well fitted curve in either direction with a large enough effect, not every such curve was filed as active;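 further: carbachol stimulus at about its EC50 of 1 µM final; on the % scale 0 is the no-effect control and ±100 the full control effect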). Conditions: Jurkat NFAT-bla M1, carbachol, beta-lactamase ratio, 5 h; at 7.69 µM (top of the series) unless noted. Put shortly: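 Read-out: CCF4 FRET ratio (460 nm/530 nm) after 1 h RT dye loading, used for %activity and AC50 from titration series. Cells: Jurkat NFAT-β-lactamase/M1 line, treated with compound plus 1 uM carbachol for 5 h, 37 °C.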

Test [4] is described as follows: Stat Signaling Pathway (AID 446; active means well fitted curve in either direction with a large enough effect, not every such curve was filed as active;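 further: ME-180 cervical cancer cells given 40 pM IL-6 alongside compound; SIE-controlled beta-lactamase reporter measured as 460/530 nm FRET emission ratio; on the % scale 0 is the no-effect control and ±100 the full control effect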). Particulars: ME-180 SIE beta-lactamase reporter, IL-6 stimulated, 5 h; at 7.69 µM (top of the series) unless noted. Put shortly: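 ME-180 cells carrying a SIE-driven beta-lactamase reporter are stimulated with 40 pM IL-6 for 5 h at 37C in the presence of compound. The 460/530 nm FRET substrate ratio is read after 2.5 h at RT. Data are normalised to 300 pM IL-6 and to 125 nM JAK inhibitor controls.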

Test [5] deals with Glucocorticoid receptor (Homo sapiens) (UniProt P04150). In words: GR-GFP Redistribution (AID 450;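 active means compounds whose dose series gives a full or clear partial fitted curve of increased nuclear translocation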; further: potency means the concentration at half of the fitted maximal effect). Conditions: U2OS GR-GFP nuclear translocation, laser cytometry, 2 h.
Sequence of Glucocorticoid receptor (Homo sapiens) (P04150 whole entry, looked up, the tested form may be a part): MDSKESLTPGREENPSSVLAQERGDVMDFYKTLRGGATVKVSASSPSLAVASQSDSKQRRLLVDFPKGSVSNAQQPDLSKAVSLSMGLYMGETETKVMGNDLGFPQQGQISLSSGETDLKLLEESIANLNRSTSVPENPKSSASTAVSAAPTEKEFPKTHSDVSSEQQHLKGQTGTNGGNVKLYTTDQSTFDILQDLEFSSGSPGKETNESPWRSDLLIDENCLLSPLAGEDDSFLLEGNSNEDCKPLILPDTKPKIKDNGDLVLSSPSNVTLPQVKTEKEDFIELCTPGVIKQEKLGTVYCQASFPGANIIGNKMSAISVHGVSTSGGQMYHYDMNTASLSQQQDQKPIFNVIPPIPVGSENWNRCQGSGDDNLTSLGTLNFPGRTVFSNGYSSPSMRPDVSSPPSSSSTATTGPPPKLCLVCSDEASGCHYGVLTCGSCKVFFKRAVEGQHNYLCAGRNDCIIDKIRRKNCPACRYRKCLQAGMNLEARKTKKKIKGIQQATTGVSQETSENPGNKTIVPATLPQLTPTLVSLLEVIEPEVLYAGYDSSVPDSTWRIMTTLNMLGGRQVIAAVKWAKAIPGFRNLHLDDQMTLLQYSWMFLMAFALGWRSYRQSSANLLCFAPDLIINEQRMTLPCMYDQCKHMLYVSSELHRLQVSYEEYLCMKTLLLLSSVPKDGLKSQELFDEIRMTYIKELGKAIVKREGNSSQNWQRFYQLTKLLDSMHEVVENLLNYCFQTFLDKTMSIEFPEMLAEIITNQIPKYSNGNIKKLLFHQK
Test [6] has the same target. Nature of the test: GR-EFC Redistribution (AID 451; calls by dose curve; further: potency means the concentration at half of the fitted maximal effect). Particulars: CHO-K1 GR-EFC translocation, beta-gal luminescence, 2 h. Put shortly: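 Translocation of GR-ED fusion to nuclear EA restores b-gal, read by luminescence after 1 h room-temperature detection. Engineered CHO-K1 biosensor cells, 1,000/well, exposed 2 h at 37 C to titrations up to 46 uM final.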
For test [7], the target named is Mitogen-activated protein kinase 10 (Mus musculus) (UniProt Q61831). In words: JNK3 AlphaScreen Assay (AID 530; active means well fitted curve in either direction with a large enough effect, not every such curve was filed as active;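 further: kinase came from lysate of stimulated human HepG2 cells; signal reports phosphorylation of biotinylated GST-cJun 1-79 at Ser73 with 10 µM ATP; on the % scale 0 is the no-effect control and ±100 the full control effect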). Conditions: JNK3 lysate, c-Jun phosphorylation; series mostly up to 57.1 µM. The method in brief:
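Room-temperature AlphaScreen kinase assay; pre-activated HepG2 lysate as JNK3 source, biotin-GST-cJun(1-79) substrate, 10 uM ATP, compound 15 min preincubation.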
For orientation: Bead proximity is the source of the signal in Alpha formats.

Test [8] addresses 3',5'-cyclic-AMP phosphodiesterase 4B (Homo sapiens) (UniProt Q07343). Nature of the test: qHTS Assay for Inhibitors of PDE-IV (AID 607; active means well fitted activation curve with a large enough effect in the main read-out, with a control signal flat, not every such curve was filed as active; further: % of control where 0% means no effect). Particulars: HEK293 ACTOne CNG channel cells, membrane potential fluorescence; series mostly up to 22.9 µM. The method in brief:
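HEK293 ACTOne cells with CNG channel (1000/well), endogenous PDE4; membrane potential dye, compounds up to 22.9 uM final. Fluorescence Ex 535/Em 590; RO 20-1724 (100 uM final) as reference.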
(In general: In qHTS, concentration-response curves come from the screen itself.)

Test [9] deals with Dual specificity protein kinase CLK4 (Homo sapiens) (UniProt Q9HAZ1). Nature of the test: qHTS Assay for Inhibitors of CDC-like Kinase 4 (ADP-FP Assay) (AID 1795).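 Further: recombinant human CLK4 phosphorylating RS repeat peptide at 1 µM ATP; on the % scale 0 is the no-effect control and ±100 the full control effect; nearly all actives have a fitted effect of over 60% in size.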 Conditions: Transcreener ADP fluorescence polarization; series mostly up to 50 µM. Put shortly: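 Inhibition of ADP formation by 6.25 nM Clk4 is measured using 1 uM ATP and 100 uM RS repeat peptide over one hour. Produced ADP displaces a fluorescent tracer from antibody, lowering polarization.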
Sequence of Dual specificity protein kinase CLK4 (Homo sapiens) (Q9HAZ1 whole entry, looked up): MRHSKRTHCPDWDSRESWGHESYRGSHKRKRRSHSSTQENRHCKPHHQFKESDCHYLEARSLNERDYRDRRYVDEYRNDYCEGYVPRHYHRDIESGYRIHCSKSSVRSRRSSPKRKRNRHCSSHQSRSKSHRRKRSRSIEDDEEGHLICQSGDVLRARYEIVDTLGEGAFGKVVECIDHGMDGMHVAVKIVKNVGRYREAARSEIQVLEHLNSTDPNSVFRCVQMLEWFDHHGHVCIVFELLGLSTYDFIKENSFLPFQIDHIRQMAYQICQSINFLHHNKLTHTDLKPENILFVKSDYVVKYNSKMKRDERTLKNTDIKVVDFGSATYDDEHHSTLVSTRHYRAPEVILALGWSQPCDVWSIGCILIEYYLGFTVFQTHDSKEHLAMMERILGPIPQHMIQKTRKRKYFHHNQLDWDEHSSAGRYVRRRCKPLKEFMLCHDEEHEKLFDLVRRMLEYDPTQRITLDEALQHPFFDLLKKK

The target in test [10] is Ubiquitin carboxyl-terminal hydrolase 1 (Homo sapiens) (UniProt O94782). In words: Inhibitors of USP1/UAF1: Pilot qHTS (AID 504865). Further: nearly all actives have a fitted effect of over 35% in size. Further: potency means the concentration at half of the fitted maximal effect. Conditions: purified USP1/UAF1, Ub-rhodamine cleavage fluorescence; series mostly up to 54.9 µM. The method in brief:
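Kinetic fluorescence assay: 1nM USP1/UAF1, 15 min compound preincubation, then 150nM Ub-Rho; 480/540 nm.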

Test [11] can be described thus: Primary qHTS for small molecule stabilizers of the endoplasmic reticulum resident proteome: Secreted ER Calcium Modulated Protein (SERCaMP) assay (AID 1508630). Further: on the % scale 0 is the no-effect control and ±100 the full control effect. Particulars: SH-SY5Y GLuc-SERCaMP (Gaussia luciferase released on ER calcium loss) secretion, thapsigargin, luminescence; series mostly up to 38.4 µM. Put shortly: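 GLuc-SERCaMP-expressing SH-SY5Y cells, pretreated 16 h with compound, are challenged with thapsigargin to empty ER calcium stores; after 4 h, coelenterazine is added directly to the medium and luminescence is imaged.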

The target of test [12] is Cytochrome P450 1A2 (Homo sapiens) (UniProt P05177). In words: p450-cyp1a2 (AID 410; calls by dose curve; further: potency means the concentration at half of the fitted maximal effect). Conditions: recombinant CYP1A2, luciferin-ME demethylation, luminescence; series mostly up to 57 µM. Put shortly:
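Inhibition was calculated relative to 57 uM furafylline (full inhibition). The reaction used human CYP1A2 at 20nM with Luciferin-ME at its Km, 100uM, driven by an NADPH-regenerating system for 60 min at room temperature.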

Test [13] has as its target Cytochrome P450 2C19 (Homo sapiens) (UniProt P33261). Nature of the test: qHTS Assay for Inhibitors and Substrates of Cytochrome P450 2C19 (AID 899). Further: potency means the concentration at half of the fitted maximal effect; nearly all actives have a fitted effect of over 60% in size. Conditions: recombinant CYP2C19, luciferin-H EGE luminescence; series mostly up to 57.1 µM. The method in brief: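 5nM enzyme + 10uM Luciferin-H EGE (=KM), 50mM KPO4; cpd pin-transferred, 10 min 37C; NADPH regen, 60 min 37C; stopped w/ luciferin detection reagent, 20 min; luminescence. Normalized to 57uM ketoconazole (AC100).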

The target in test [14] is Cytochrome P450 3A4 (Homo sapiens) (UniProt P08684). In words: qHTS Assay for Activators of Cytochrome P450 3A4 (AID 885). Further: nearly all actives have a fitted effect of over 65% in size. Conditions: recombinant CYP3A4, Luciferin-PPXE luminescence, 60 min; series mostly up to 57.1 µM. The method in brief: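 Human CYP3A4 (20 nM) with Luciferin-PPXE at 25 uM (its KM) in 200 mM KPO4; 10 min compound preincubation, then NADPH regeneration and 60 min reaction at RT. Luciferin read by luminescence; normalized to 57 uM ketoconazole full inhibition.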
Sequence of Cytochrome P450 3A4 (Homo sapiens) (P08684 whole entry, looked up): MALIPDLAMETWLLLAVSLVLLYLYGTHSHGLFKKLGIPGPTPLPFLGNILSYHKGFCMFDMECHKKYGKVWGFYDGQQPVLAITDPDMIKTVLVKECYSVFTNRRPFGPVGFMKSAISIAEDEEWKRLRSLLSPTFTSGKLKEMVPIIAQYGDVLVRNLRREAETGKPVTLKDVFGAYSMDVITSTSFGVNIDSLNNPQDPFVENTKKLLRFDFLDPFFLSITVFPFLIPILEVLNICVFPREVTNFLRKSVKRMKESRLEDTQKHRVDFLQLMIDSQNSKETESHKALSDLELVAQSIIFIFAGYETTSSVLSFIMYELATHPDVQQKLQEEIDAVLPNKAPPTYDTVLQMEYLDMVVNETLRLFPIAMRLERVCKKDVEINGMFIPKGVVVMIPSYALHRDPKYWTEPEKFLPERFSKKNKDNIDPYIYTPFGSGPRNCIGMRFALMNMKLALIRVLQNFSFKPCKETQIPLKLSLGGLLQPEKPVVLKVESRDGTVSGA

A short description of test [15]: qHTS Assay for Identification of Small Molecule Agonists for Hypoxia Response Element Signaling Pathway (AID 914; active means well fitted activation curve with a large enough effect in the signal ratio, with a control signal flat, not every such curve was filed as active; the % refers to the signal ratio; further: % of control where 0% means no effect). Conditions: ME-180 (cervical carcinoma) HRE-bla reporter, beta-lactamase ratio, CoCl2, 17 h; activation: hits give high values. The method in brief:
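Cells were plated overnight, pin-dosed with compound in a titration series, co-stimulated with EC50 CoCl2 and incubated 17 hours at 37 degrees Celsius. CCF4 substrate was then loaded, and AC50 values came from the 460nm/530nm ratio.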

Test [16] deals with Cytochrome P450 3A4 (Homo sapiens) (UniProt P08684). Nature of the test: qHTS Assay for Inhibitors and Substrates of Cytochrome P450 3A4 (AID 884). Further: potency means the concentration at half of the fitted maximal effect; nearly all actives have a fitted effect of over 50% in size. Particulars: recombinant CYP3A4, Luciferin-PPXE luminescence; series mostly up to 57.1 µM. Put shortly:
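20 nM human CYP3A4 with 25 uM Luciferin-PPXE (at KM) in 200 mM KPO4, preincubated 10 min with compound; NADPH regeneration started a 60 min RT reaction. Luciferin detected by luminescence, normalized to 57 uM ketoconazole as full inhibition.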

The target of test [17] is Cytochrome P450 2D6 (Homo sapiens) (UniProt P10635). Nature of the test: qHTS Assay for Inhibitors and Substrates of Cytochrome P450 2D6 (AID 891). Further: potency means the concentration at half of the fitted maximal effect; nearly all actives have a fitted effect of over 60% in size. Conditions: recombinant CYP2D6, luciferin-ME EGE luminescence; series mostly up to 57.1 µM. The method in brief: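 Human CYP2D6 (5 nM) with 30 uM Luciferin-ME EGE (at Km) in 100 mM KPO4, compound preincubated 10 min, then NADPH regeneration system for 60 min at room temperature. Luciferin read by luminescence; normalized to 1.43 uM quinidine.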

Each structure is given as a SMILES string. Values without a mark were called inactive. Results filed as inconclusive are left out. Active and inactive are the calls of the source. Unless noted, the call rests on the fitted dose curve; in most records, active means well fitted curve in the direction sought with a large enough effect; inconclusive means small, poorly fitted or top-dose-only effect, or another doubt; inactive means no such curve, though single readings can be large; an effect the other way counts as inactive or inconclusive.

Sequence of Lysosomal acid glucosylceramidase (Homo sapiens) (P04062 whole entry, looked up): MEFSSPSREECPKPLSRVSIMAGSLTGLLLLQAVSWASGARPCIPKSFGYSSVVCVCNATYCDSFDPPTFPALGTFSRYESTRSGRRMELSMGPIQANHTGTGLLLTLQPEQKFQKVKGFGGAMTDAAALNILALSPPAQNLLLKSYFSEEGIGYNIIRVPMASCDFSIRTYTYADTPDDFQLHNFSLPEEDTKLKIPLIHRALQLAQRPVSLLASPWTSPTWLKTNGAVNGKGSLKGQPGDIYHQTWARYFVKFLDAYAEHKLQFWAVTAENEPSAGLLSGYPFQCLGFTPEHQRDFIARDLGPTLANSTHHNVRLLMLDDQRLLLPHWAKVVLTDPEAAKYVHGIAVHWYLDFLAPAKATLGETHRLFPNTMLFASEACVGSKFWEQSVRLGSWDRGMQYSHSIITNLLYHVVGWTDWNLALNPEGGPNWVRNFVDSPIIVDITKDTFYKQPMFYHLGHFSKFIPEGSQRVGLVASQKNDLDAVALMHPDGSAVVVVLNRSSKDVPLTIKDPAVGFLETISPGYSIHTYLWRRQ
Sequence of Ubiquitin carboxyl-terminal hydrolase 1 (Homo sapiens) (O94782 whole entry, looked up): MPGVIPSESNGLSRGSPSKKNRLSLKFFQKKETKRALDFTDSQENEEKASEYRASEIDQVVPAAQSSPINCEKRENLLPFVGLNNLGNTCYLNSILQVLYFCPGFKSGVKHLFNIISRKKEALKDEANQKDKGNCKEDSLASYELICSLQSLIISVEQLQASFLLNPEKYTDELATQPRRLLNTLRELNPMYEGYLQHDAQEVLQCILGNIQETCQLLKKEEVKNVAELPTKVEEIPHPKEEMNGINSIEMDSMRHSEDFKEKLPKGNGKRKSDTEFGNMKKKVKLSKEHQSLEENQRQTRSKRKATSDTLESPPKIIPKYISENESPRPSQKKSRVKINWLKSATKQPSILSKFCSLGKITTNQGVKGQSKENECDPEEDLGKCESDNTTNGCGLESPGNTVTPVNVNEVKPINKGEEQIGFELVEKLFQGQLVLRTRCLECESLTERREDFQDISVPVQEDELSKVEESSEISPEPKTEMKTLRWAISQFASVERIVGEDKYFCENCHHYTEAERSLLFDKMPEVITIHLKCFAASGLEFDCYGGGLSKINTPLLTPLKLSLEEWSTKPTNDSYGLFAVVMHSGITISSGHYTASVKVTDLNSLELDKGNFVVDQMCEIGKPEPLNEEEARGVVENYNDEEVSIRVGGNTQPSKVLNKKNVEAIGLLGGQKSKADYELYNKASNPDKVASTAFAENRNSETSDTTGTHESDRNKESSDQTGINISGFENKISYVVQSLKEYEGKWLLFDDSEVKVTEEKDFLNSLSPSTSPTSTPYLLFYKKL
Sequence of Cytochrome P450 1A2 (Homo sapiens) (P05177 whole entry, looked up): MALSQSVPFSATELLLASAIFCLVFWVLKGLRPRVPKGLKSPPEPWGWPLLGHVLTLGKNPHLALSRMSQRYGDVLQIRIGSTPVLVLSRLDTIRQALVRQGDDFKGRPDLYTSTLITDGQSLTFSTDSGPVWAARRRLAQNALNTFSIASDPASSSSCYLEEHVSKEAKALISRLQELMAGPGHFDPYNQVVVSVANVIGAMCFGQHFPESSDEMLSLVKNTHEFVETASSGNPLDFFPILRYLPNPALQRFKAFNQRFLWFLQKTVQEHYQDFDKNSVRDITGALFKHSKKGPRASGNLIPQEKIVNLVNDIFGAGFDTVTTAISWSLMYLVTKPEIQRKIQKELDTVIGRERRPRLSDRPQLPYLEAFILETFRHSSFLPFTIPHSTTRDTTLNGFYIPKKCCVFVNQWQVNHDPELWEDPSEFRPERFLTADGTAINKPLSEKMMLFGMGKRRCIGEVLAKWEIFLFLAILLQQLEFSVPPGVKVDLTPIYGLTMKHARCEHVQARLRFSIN
Sequence of Cytochrome P450 2C19 (Homo sapiens) (P33261 whole entry, looked up): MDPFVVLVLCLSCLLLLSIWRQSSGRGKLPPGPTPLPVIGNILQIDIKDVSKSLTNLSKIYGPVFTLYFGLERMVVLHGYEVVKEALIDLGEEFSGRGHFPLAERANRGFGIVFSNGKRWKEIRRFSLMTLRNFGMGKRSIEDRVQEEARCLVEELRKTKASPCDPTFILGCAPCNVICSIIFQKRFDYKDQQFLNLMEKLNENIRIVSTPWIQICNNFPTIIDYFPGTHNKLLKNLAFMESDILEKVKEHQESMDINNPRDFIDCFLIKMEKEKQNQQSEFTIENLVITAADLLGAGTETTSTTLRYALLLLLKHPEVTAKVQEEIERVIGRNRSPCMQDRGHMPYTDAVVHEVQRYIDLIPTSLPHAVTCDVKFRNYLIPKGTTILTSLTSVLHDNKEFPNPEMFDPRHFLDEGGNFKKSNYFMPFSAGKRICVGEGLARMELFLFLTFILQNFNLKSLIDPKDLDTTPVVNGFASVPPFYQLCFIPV
Sequence of 3',5'-cyclic-AMP phosphodiesterase 4B (Homo sapiens) (Q07343 whole entry, looked up): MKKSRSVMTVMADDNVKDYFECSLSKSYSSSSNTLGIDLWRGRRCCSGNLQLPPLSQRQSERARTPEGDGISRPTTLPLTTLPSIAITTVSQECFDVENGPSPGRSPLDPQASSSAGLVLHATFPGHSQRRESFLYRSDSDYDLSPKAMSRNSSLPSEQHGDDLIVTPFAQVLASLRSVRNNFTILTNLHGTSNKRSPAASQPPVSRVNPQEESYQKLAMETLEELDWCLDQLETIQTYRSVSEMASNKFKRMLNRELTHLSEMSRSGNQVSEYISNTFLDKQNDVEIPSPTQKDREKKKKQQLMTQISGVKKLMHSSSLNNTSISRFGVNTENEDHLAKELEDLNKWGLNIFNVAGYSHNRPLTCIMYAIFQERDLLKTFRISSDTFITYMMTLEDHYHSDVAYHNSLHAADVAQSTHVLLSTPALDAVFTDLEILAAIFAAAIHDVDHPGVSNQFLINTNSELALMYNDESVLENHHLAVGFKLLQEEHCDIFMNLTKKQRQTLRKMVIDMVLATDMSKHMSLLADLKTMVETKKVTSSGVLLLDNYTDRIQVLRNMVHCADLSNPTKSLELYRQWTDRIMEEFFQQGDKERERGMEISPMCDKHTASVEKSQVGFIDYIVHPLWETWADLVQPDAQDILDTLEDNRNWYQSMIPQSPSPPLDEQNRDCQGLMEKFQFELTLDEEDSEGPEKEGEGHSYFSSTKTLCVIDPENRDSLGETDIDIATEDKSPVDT

For `COCCn1c(=O)cnc2cnc(N(C)C)nc21`, the values for the Potency in test [1], in test [5] and in test [6] were more than 11.4 µM, more than 9.22 µM and more than 46 µM, respectively. Further, the activity change, negative = inhibition was 8.38% in test [2] and 7.07% in test [3]. For the same compound, the activity, negative = inhibition in test [4] was -2.06%. The Potency entry in [7], in test [8], in test [9] and in test [10] was “inactive” each time. The outcome in test [11] was inactive.
For the compound `COc1ccccc1-c1cc(Nc2ccc(F)cc2)ncn1`, the Potency was more than 11.4 µM in test [1]; 2000 nM (active) in [12]; more than 46 µM in test [5]; more than 46 µM in [6]; 7.94 µM (active) in test [13]. In [3], the activity change, negative = inhibition was -14.1%. The activity, negative = inhibition in [4] is -19.9%. The Potency entry in [7] and in test [9] was “inactive” in each case. Also, in test [11], the outcome was inactive.
As to `Cc1noc(C)c1-c1nccc(Nc2ccc(F)cc2)n1`, the Potency in test [1] is more than 11.4 µM; in test [12] it was 398 nM (active); in test [5], more than 46 µM; in test [6], more than 46 µM. In addition, the activity change, negative = inhibition in test [2] was -22.4%; in test [3], -10.5%. The activity, negative = inhibition in test [4] is 1.44%. In addition, the Potency entry in [7], in test [8], in test [14] and in test [9] was “inactive” throughout. The activation in [15] is 21.5%. In addition, the result in test [11] was inactive.
As for `Cc1noc(C)c1-c1nc(NCc2cccs2)c2ccccc2n1`, the Potency in [1] was more than 2.29 µM; in [12] it was 200 nM (active); in test [5], more than 46 µM; in [6], more than 46 µM; in test [16] it was 6.31 µM (active); in [10], 10 µM (active). In addition, the activity change, negative = inhibition in test [2] was 3.98%. Also, in test [4], the activity, negative = inhibition was -8.06%. Also, the Potency result in test [7], in test [14] and in test [9] was “inactive” throughout. For the same compound, the outcome in [11] was inactive.
As for `COc1ccccc1-c1nc(N(C)Cc2ccco2)c2ccccc2n1`, the Potency in test [1] was more than 11.4 µM; in test [12], 501 nM (active); in test [5], more than 46 µM; in test [16] it was 7.94 µM (active). In addition, the activity change, negative = inhibition in test [2] was 27.9%; in test [3], -21.3%. In addition, the activity, negative = inhibition in test [4] was 8.04%. In addition, the Potency entry in test [7], in [14] and in test [9] was “inactive” throughout. For the same compound, the outcome in test [11] was inactive.
Take `O=c1c(-c2cccs2)nc2cncnc2n1-c1ccccc1`: the Potency is more than 11.4 µM in test [1]; 12600 nM (active) in test [12]; more than 9.22 µM in test [5]; more than 46 µM in test [6]; 6.31 µM (active) in test [13]. Also, the activity change, negative = inhibition was -11.2% in test [2] and -9.03% in test [3]. For the same compound, the activity, negative = inhibition in test [4] was -0.182%. Further, the Potency entry in test [7], in test [14], in test [9] and in test [10] was “inactive” in each case. Also, the outcome in test [11] was inactive.
As for `CCNc1ncc2nc(-c3cccc(C#N)c3)c(=O)n(CCC#N)c2n1`, the Potency in test [1] was more than 11.4 µM; in [12] it was 631 nM (active); in [5], more than 9.22 µM; in test [6], more than 46 µM; in test [17], 31.6 nM (active). In addition, the activity change, negative = inhibition was 12.8% in [2] and -1.23% in test [3]. Besides, the activity, negative = inhibition in [4] is 14.1%. The Potency result in test [7], in test [14], in [9] and in test [10] was “inactive” throughout. Further, the result in test [11] was inactive.
